Measured values from PubChem BioAssay AID1159580 (chemical genetic matrix, 2015).
Hit rate of the full screen: of about 5,500 compounds, about 2,000 (36%) were called active. Roughly 18% stayed inconclusive and do not appear here. This is one part of the list. A number with no mark means an inactive call. Cut-off read from the data, not from the text of the source: active = normalized growth mostly below about 0.91 (no sharp cut-off); inconclusive = no clear call, values can overlap the other calls; inactive = mostly above about 0.92.

Experiment: chemical genetic growth profiling, strain panel (AID 1159580);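 note: tested at 20 µM; growth read once vehicle control cultures reached saturation at 30 °C; 1 = growth at the plate median or of vehicle wells; lower values mean less growth of the strain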
Details: S. cerevisiae deletion strains, growth OD
[1] = locus YBL105C, strain PKC1, active compounds read low
[2] = locus YBR135W, strain CKS1, active compounds read low
[3] = locus YBR160W, strain CDC28, active compounds read low
[4] = locus YDL017W, strain CDC7, active compounds read low
[5] = locus YDL028C, strain MPS1, active compounds read low
[6] = locus YDL108W, strain KIN28, active compounds read low
[7] = locus YDL132W, strain cdc53, active compounds read low
[8] = locus YDL214C, strain PRR2, active compounds read low
[9] = locus YDR052C, strain DBF4, active compounds read low
[10] = locus YDR054C, strain cdc34, active compounds read low
[11] = locus YDR477W, strain SNF1, active compounds read low
[12] = locus YER123W, strain YCK3, active compounds read low
[13] = locus YER133W, strain GLC7, active compounds read low
[14] = locus YFL029C, strain CAK1, active compounds read low
[15] = locus YFR003C, strain YPI1, active compounds read low
[16] = locus YFR028C, strain CDC14, active compounds read low
[17] = locus YGR040W, strain KSS1, active compounds read low
[18] = locus YGR052W, strain FMP48, active compounds read low
[19] = locus YGR092W, strain DBF2, active compounds read low
[20] = locus YHR030C, strain SLT2, active compounds read low
[21] = locus YHR079C, strain IRE1, active compounds read low
[22] = locus YHR082C, strain KSP1, active compounds read low
[23] = locus YHR205W, strain SCH9, active compounds read low
[24] = locus YIL147C, strain SLN1, active compounds read low
[25] = locus YJL095W, strain BCK1, active compounds read low
[26] = locus YJL128C, strain PBS2, active compounds read low
[27] = locus YJL157C, strain FAR1, active compounds read low
[28] = locus YJR066W, strain TOR1 (second series), active compounds read low
[29] = locus YJR066W, strain TOR1, active compounds read low
[30] = locus YKL048C, strain ELM1, active compounds read low
[31] = locus YKL067W, strain YNK1, active compounds read low
[32] = locus YKL101W, strain HSL1, active compounds read low
[33] = locus YKL203C, strain TOR2, active compounds read low
[34] = locus YLR113W, strain HOG1, active compounds read low
[35] = locus YLR133W, strain CKI1, active compounds read low
[36] = locus YLR403W, strain SFP1, active compounds read low
[37] = locus YML070W, strain DAK1, active compounds read low
[38] = locus YMR001C, strain CDC5, active compounds read low
[39] = locus YMR205C, strain PFK2 (second series), active compounds read low
[40] = locus YMR277W, strain FCP1, active compounds read low
[41] = locus YNL006W, strain LST8, active compounds read low
[42] = locus YNL020C, strain ARK1, active compounds read low
[43] = locus YNL183C, strain NPR1, active compounds read low
[44] = locus YNL207W, strain RIO2, active compounds read low
[45] = locus YNL222W, strain SSU72, active compounds read low
[46] = locus YNL307C, strain MCK1 (second series), active compounds read low
[47] = locus YOL078W, strain AVO1, active compounds read low
[48] = locus YOL136C, strain PFK27, active compounds read low
[49] = locus YOR061W, strain CKA2, active compounds read low
[50] = locus YOR119C, strain RIO1, active compounds read low
[51] = locus YOR231W, strain MKK1, active compounds read low
[52] = locus YOR329C, strain SCD5, active compounds read low
[53] = locus YPL031C, strain PHO85, active compounds read low
[54] = locus YPL153C, strain RAD53, active compounds read low
[55] = locus YPL204W, strain HRR25, active compounds read low
[56] = locus YPL209C, strain IPL1, active compounds read low
[57] = locus YPL256C, strain CLN2, active compounds read low
[58] = locus YPR025C, strain CCL1, active compounds read low
[59] = locus YPR106W, strain ISR1, active compounds read low
[60] = locus YPR111W, strain DBF20, active compounds read low
[61] = strain NNK1, active compounds read low
[62] = strain TSCII, active compounds read low

Which results are given for `Cc1ccccc1C(=O)Oc1ccc(C(F)(F)F)cc1[N+](=O)[O-]`?
normalized growth (locus YAR019C, strain CDC15, active compounds read low): 0.961; normalized growth [1]: 0.969; normalized growth [2]: 0.964; normalized growth (locus YBR136W, strain MEC1, active compounds read low): 0.962; normalized growth [3]: 0.966; normalized growth [4]: 0.975; normalized growth [5]: 0.947; normalized growth (locus YDL101C, strain DUN1, active compounds read low): 0.979; normalized growth [6]: 0.964; normalized growth [7]: 0.964; normalized growth [8]: 0.864; normalized growth [9]: 0.969; normalized growth [10]: 0.965; normalized growth (locus YDR226W, strain ADK1, active compounds read low): 0.982; normalized growth [11]: 0.937; normalized growth [12]: 0.883; normalized growth [13]: 0.941; normalized growth (locus YFL009W, strain cdc4, active compounds read low): 0.96; normalized growth [14]: 0.965; normalized growth [15]: 0.972; normalized growth (locus YFR019W, strain FAB1, active compounds read low): 0.979; normalized growth [16]: 0.963; normalized growth [17]: 0.934; normalized growth [18]: 0.894; normalized growth [19]: 0.807; normalized growth [20]: 0.769 (active); normalized growth [21]: 0.836; normalized growth [22]: 0.951; normalized growth [23]: 0.79; normalized growth [24]: 0.97; normalized growth [25]: 0.831; normalized growth [26]: 0.868; normalized growth [27]: 0.899; normalized growth (locus YJR016C, strain ILV3, active compounds read low): 0.968; normalized growth [28]: 0.891; normalized growth [29]: 0.948; normalized growth [30]: 0.925; normalized growth [31]: 0.879; normalized growth [32]: 0.874; normalized growth (locus YKL193C, strain SDS22, active compounds read low): 0.971; normalized growth [33]: 0.956; normalized growth [34]: 0.614 (active); normalized growth [35]: 0.909; normalized growth [36]: 0.908; normalized growth [37]: 0.891; normalized growth [38]: 0.969; normalized growth [39]: 0.898; normalized growth [40]: 0.962; normalized growth [41]: 0.977; normalized growth [42]: 0.893; normalized growth (locus YNL161W, strain CBK1, active compounds read low): 0.971; normalized growth [43]: 0.861; normalized growth [44]: 0.956; normalized growth [45]: 0.955; normalized growth [46]: 0.823; normalized growth [47]: 0.969; normalized growth [48]: 0.869; normalized growth [49]: 0.879; normalized growth [50]: 1; normalized growth [51]: 0.827; normalized growth [52]: 0.964; normalized growth [53]: 0.917; normalized growth [54]: 0.917; normalized growth [55]: 0.882; normalized growth [56]: 0.967; normalized growth [57]: 0.784 (active); normalized growth [58]: 0.959; normalized growth [59]: 0.955; normalized growth [60]: 0.912; normalized growth [61]: 0.941; normalized growth [62]: 0.96

Which results are given for `O=C(Oc1ccc(C(F)(F)F)cc1[N+](=O)[O-])c1cccc(Cl)c1`?
normalized growth [1]: 0.953; normalized growth [2]: 0.936; normalized growth [3]: 0.944; normalized growth [4]: 0.947; normalized growth [5]: 0.941; normalized growth [6]: 0.936; normalized growth [7]: 0.911; normalized growth [8]: 0.746; normalized growth [9]: 0.944; normalized growth [10]: 0.613 (active); normalized growth [11]: 0.626 (active); normalized growth [12]: 0.423 (active); normalized growth [13]: 0.584 (active); normalized growth [14]: 0.923; normalized growth [15]: 0.944; normalized growth [16]: 0.938; normalized growth [17]: 0.617 (active); normalized growth [18]: 0.124 (active); normalized growth [19]: 0.133 (active); normalized growth [20]: 0.132 (active); normalized growth [21]: 0.22 (active); normalized growth [22]: 0.162 (active); normalized growth [23]: 0.00246 (active); normalized growth [24]: 0.947; normalized growth [25]: 0.141 (active); normalized growth [26]: 0.132 (active); normalized growth [27]: 0.638 (active); normalized growth [28]: 0.248 (active); normalized growth [29]: 0.134 (active); normalized growth [30]: 0.623 (active); normalized growth [31]: 0.645 (active); normalized growth [32]: 0.662 (active); normalized growth [33]: 0.712; normalized growth [34]: 0.21 (active); normalized growth [35]: 0.556 (active); normalized growth [36]: 0.0472 (active); normalized growth [37]: 0.521 (active); normalized growth [38]: 0.943; normalized growth [39]: 0.584 (active); normalized growth [40]: 0.948; normalized growth [41]: 0.945; normalized growth [42]: 0.513 (active); normalized growth [43]: 0.132 (active); normalized growth [44]: 0.571 (active); normalized growth [45]: 0.93; normalized growth [46]: 0.295 (active); normalized growth [47]: 0.939; normalized growth [48]: 0.426 (active); normalized growth [49]: 0.369 (active); normalized growth [50]: 0.448 (active); normalized growth [51]: 0.348 (active); normalized growth [52]: 0.946; normalized growth [53]: 0.507 (active); normalized growth [54]: 0.581 (active); normalized growth [55]: 0.449 (active); normalized growth [56]: 0.941; normalized growth [57]: 0.266 (active); normalized growth [58]: 0.937; normalized growth [59]: 0.584 (active); normalized growth [60]: 0.363 (active); normalized growth [61]: 0.554 (active); normalized growth [62]: 0.94
